In PubChem BioAssay AID434955 (Southern Research Specialized Biocontainment Screening …, 2010):
Values joined by “and” are separate entries in the source; they are usually repeats but may differ in a detail not shown here. Identical values can stand only once. Among all 330,000 compounds or so, about 880 (0.27%) were called active. Not shown: some 1% with an inconclusive outcome. The rule behind the calls is not given here. Not all results are given here.

Test: beta-lactam sensitization of Mtb H37Rv, H37Rv (AID 434955);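 note: growth measured after seven days incubation then overnight dye step; 0% = bacteria only wells and 100% = bacteria with antibiotic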
Settings: M. tuberculosis H37Rv growth with meropenem, percent inhibition, at 25 µM
[1] = measured here: primary screen without meropenem

SMILES	inhibition (stronger effect = higher value)	inhibition [1]
CC(C)(C)C1CCc2c(sc3nc(SCC(N)=O)nc(N)c23)C1 (stereo not given)	99.1% (inactive)	99.3%
Brc1ccc(Nc2c3c(nc4ncnn24)CCC3)cc1	-0.68% (inactive)	-2.17%
O=C(NCC(=O)N1CCN(c2ccccc2O)CC1)c1ccc2ccccc2c1	10.4% (inactive)	3.65%
CCN(CCn1cccn1)C(=O)CC1C(=O)NCCN1Cc1cccc(OC)c1OC (stereo not given)	-2.12% (inactive)	0.4%
CC(C)CCN1CCN(Cc2cn[nH]c2C2CCCCC2)CC1CCO (stereo not given)	-6.26% (inactive)	2.27%
CC(=O)C[C@@H](O)CC(=O)[C@H]1OC(=O)CCCCCCc2ccccc21	1.26% (inactive)	-0.35%
C[C@H](CO)N1C[C@H](C)[C@@H](CN(C)S(=O)(=O)c2ccc(F)cc2)Oc2c(NC(=O)Nc3ccccc3)cccc2C1=O	5.19% (inactive)	4.04%
CC1=CC(=O)C=CC1(C)C(Cl)(Cl)Cl (stereo not given)	-0.23% (inactive)	1.78%
CCC(C)NCC(=O)Nc1ccc([N+](=O)[O-])cc1C(=O)Nc1ccccc1F (stereo not given)	-6.32% (inactive)	3.29%
CC1CC(C)CN(S(=O)(=O)c2cccc(C(=O)N3C(=O)c4cccc(N)c4C3=O)c2)C1 (stereo not given)	-7.74% (inactive)	-0.88%
Cc1c(C)c(C)c(S(=O)(=O)N2CCC3(CC2)OCCO3)c(C)c1C	-2.23% (inactive)	-3%
C[C@H]1CN([C@@H](C)CO)C(=O)Cc2cc(NS(C)(=O)=O)ccc2O[C@@H]1CN(C)CC1CC1	-11.2% (inactive)	2.75%
Cc1ccc2nc(-c3ccc(NC(=O)CN(C)S(=O)(=O)c4ccccc4)cc3)sc2c1	11.9% (inactive)	3.33%
CCOC(=O)c1ccc(NC(=O)c2ccc(NC(=O)C3CCCO3)cc2)cc1 (stereo not given)	79.3% (inactive)	83.3%
CCn1c(/C=N/NC(=O)c2ccc(OC)cc2)nc2ccccc21	99.1% (inactive)	99.4%
O=C(Nc1ccc(F)cc1F)N1CCCN(CCOc2ccccc2)CC1	-1.99% (inactive)	-0.11%
CSc1sc(C(=O)NNC(=O)c2ccc(Cl)cc2)c2c1C=CCC2	-5.38% (inactive)	4.57%
Cc1oc2c(F)c(F)c(F)c(F)c2c1S(=O)(=O)Nc1cccc(C(F)(F)F)c1	5.72% (inactive)	5.66%
Cc1ccc(NC(=O)c2nc[nH]c2C(=O)N2CCCCC2)c(C(=O)c2ccccc2)c1	9.07% (inactive)	12.6%
O=C1NC(c2ccccc2)CCC1(Cl)Cl (stereo not given)	0.94% (inactive)	1.7%
COc1ccc(C)cc1NC(=O)C(OC(=O)c1cccc(S(=O)(=O)N(C)c2ccccc2)c1)c1ccccc1 (stereo not given)	-1.94% (inactive)	9.6%
CCOc1ccc2ccccc2c1/C=N/NC(=O)c1c(C)cc(C)[nH]c1=O	-16.1% (inactive)	-1.48%
O=C(NCCCCCCCCCNC(=O)C(F)(F)F)C(F)(F)F	3.21% (inactive)	10.9%
O=C1CC2(CC(c3ccc(Cl)cc3)=NO2)C(=O)N1c1ccccc1 (stereo not given)	-4.42% (inactive)	-1.92%
CCCCC1(C(=O)OCC)NC(c2ccc(O)cc2)C2C(=O)N(c3ccccc3)C(=O)C21 (stereo not given)	-5.62% (inactive)	-0.56%
O=C(CCCNS(=O)(=O)c1cccc2nsnc12)NCCN1CCN(c2ccccc2F)CC1	-11.3% (inactive)	-10.3%
CCOc1ccc(NC(=S)NC(=O)/C=C/c2ccc(OC)cc2)c([N+](=O)[O-])c1	-1.27% (inactive)	1.54%

SMILES	inhibition (stronger effect = higher value)	inhibition [1]
CSc1ccccc1NC(=O)c1ccc2c(c1)CCN2S(C)(=O)=O	-1.11% (inactive)	-0.34%
CCOC(=O)c1c(S(=O)(=O)Nc2ccc(CN3CCC(C)CC3)cc2)c(C)n(C)c1C	-2.23% (inactive)	3.26%
Cc1ccc(S(=O)(=O)N2CCC(C(=O)OCC(=O)N(C)c3ccccc3)CC2)cc1C	-8.73% (inactive)	-4.4%
CC(=O)NC1(c2ccc(F)cc2)CCN(C(=O)c2c(F)cccc2F)CC1	8.64% (inactive)	0.61%
O=C(NCC1CCCO1)C(C(=O)c1ccccc1)n1cc(Cl)ccc1=O (stereo not given)	6.75% (inactive)	-1.73%
O=C(NCc1ccc(F)cc1)C1CCN(C(=O)Nc2ccc(F)cc2)CC1	-23.9% (inactive)	-6%
CC(Nc1nc(C(F)(F)F)nc2ccccc12)c1cccs1 (stereo not given)	4.44% (inactive)	8.98%
CCOC(=O)C1=C(CCc2ccccc2)NC(=O)NC1c1ccc2ccccc2c1 (stereo not given)	30% (inactive)	52.5%
COc1ccccc1NC(=O)COC(=O)CNC(=O)C1CCCCC1	-1.14% (inactive)	-2.95%
CN(C)Cc1ccccc1C1(O)c2ccccc2CSc2ccccc21 (stereo not given)	-0.96% (inactive)	2.09%
CCN(CC)CCn1c(=S)[nH]c2ncccc2c1=O	-13.3% (inactive)	-17.8%
CC(=O)Nc1ccc(N2C(=O)CC(Sc3nccc(C)n3)C2=O)cc1 (stereo not given)	-4.91% (inactive)	-1.37%
CCOc1ccc(CNC(=O)CCC(=O)N2CCSc3ccccc32)cc1	-9.71% (inactive)	-7.82%
O=C(CCc1nc(-c2ccccc2)no1)Nc1cccc(C(=O)NC2CC2)c1	1.26% (inactive)	4.5%
COc1ccc(/C=N/n2c(C)cc(C)cc2=O)cc1	3.19% (inactive)	-1.76%
COC(=O)c1ccc(NS(=O)(=O)c2cc3c4c(c2)C(C)C(=O)N4CCC3)cc1 (stereo not given)	-8.75% (inactive)	-4.77%
CCC1CO/C(=C(\C(=C(Cl)Cl)N2CCOCC2)[N+](=O)[O-])N1 (stereo not given)	-17.5% (inactive)	-10.3%
CCOC(=O)N1CCN(C(=O)C2CCN(S(C)(=O)=O)CC2)CC1	2.13% (inactive)	-5.28%
O=c1[nH]c(=O)n(Cc2ccco2)c2c1C(C(F)(F)F)(C(F)(F)F)N=C(c1ccco1)N2	-12.9% (inactive)	-21.1%
O=c1c2ccccc2ncn1CCCCOc1ccccc1F	-1.85% (inactive)	11.4%
Cn1nc(C(F)(F)F)cc1C(=O)O	-2.73% (inactive)	4.91%
O=C1CC2(CCCC2)Oc2ccc(Cl)cc21	-2.7% (inactive)	-12.8%
COc1ccc(C2C(C(C)=O)=C(O)C(=O)N2c2nccs2)cc1 (stereo not given)	-8% (inactive)	-1.43%
NC(=O)COC(=O)c1sc2cc(F)ccc2c1Cl	40.4% (inactive)	37.9%
O=C(NC(Cc1ccccc1)C(=O)O)/C(=C\c1ccccc1)NC(=O)c1ccco1 (stereo not given)	-13.2% (inactive)	-12.5%
CN1CCc2nc(SC(C(=O)O)c3ccccc3)c(C#N)c(-c3cccs3)c2C1 (stereo not given)	-5.45% (inactive)	-0.72%
CCOc1cc(C)ccc1OCc1nnc(SCC(=O)Nc2cccc(C(=O)O)c2)n1-c1ccccc1	-1.64% (inactive)	-0.86%

SMILES	inhibition (stronger effect = higher value)	inhibition [1]
CCOC(=O)c1ccc(NC(=O)C2CC(=O)N(c3ccc4c(c3)OCCO4)C2)cc1 (stereo not given)	-4.22% (inactive)	4.56%
O=C(c1ccc(F)cc1)n1c(=S)nc2ccccn21	-3.39% (inactive)	-1.53%
CN1CCN(NC(=O)Nc2ccc(Br)cc2)CC1	5.75% (inactive)	6.69%
CC(=O)C1=C(C)NC(=O)NC1c1ccc2c(c1)OCO2 (stereo not given)	-1.59% (inactive)	7.05%
COc1ccc(NC2CCCN(C(=O)c3ccncc3)C2)cc1 (stereo not given)	-5.62% (inactive)	1.6%
Cc1cc(C)cc(N(CCC#N)C(=O)CN2C(=O)NC3(CCCC3)C2=O)c1	-5.09% (inactive)	-6.67%
CC(C)N1CCC(NC(=O)Nc2ccccc2)CC1	-9.18% (inactive)	-1.81%
Cc1ccc(NS(=O)(=O)c2ccc(-c3coc(C)n3)cc2)c(C)c1	-2.05% (inactive)	3.59%
COc1ccc(C(=O)NC(C)Cn2nc(C)cc2C)cc1OC1CCN(C(C)=O)CC1 (stereo not given)	-1.95% (inactive)	-5.6%
COCCCNC(=O)Cc1ccc(-n2c(C)nc3cccnc32)cc1	-2.02% (inactive)	-1.03%
O=C(NCCC1=CCCCC1)c1ccc(-n2cncn2)cc1	3.02% (inactive)	10.8%
CC1CCN(S(=O)(=O)c2ccc(NC(=O)C3CC(=O)N(c4ccccc4)C3)cc2)CC1 (stereo not given)	1.58% (inactive)	6.16%
COc1ccc(OC)c(NC(=O)c2cccc(S(=O)(=O)N3CCN(C(C)=O)CC3)c2)c1	1.25% (inactive)	1.6%
CCc1nn(CCCN2CCN(c3cccc(Cl)c3)CC2)c(=O)n1CCOc1ccccc1	-2.61% (inactive) and 5.29% (inactive)	51.1% and 50%
COc1ccc(C)c(Cn2c(-c3nonc3N)nc3ccccc32)c1	-3.23% (inactive)	-5.86%
C=CCSc1ccc(S(=O)(=O)N2CCN(C)CC2)cn1	-0.58% (inactive)	5.36%
Cc1ccc(C(=O)NN(CCC#N)C2=NS(=O)(=O)c3ccccc32)cc1	-5.01% (inactive)	-4.15%
CC(NC(=S)NC1CCCCC1)C(c1ccccc1)N1CCOCC1 (stereo not given)	-1.18% (inactive)	-9.18%
COC(=O)N/N=C/c1c[n+]([O-])c2ccccc2[n+]1[O-]	99.7% (inactive)	100%
Nn1c(SCC(=O)NC2CCCc3ccccc32)nnc1C1CC1 (stereo not given)	-6.27% (inactive)	-8.89%
Cn1nnnc1-c1cc(Cl)cc(Cl)c1	-6.9% (inactive)	-5.1%
FC(F)(F)COc1nc(N2CCCCC2)nc(N2CCNCC2)n1	-3.65% (inactive)	-3.73%
Cc1ccc(S(=O)(=O)N(C)c2ccc(OCC(=O)OCc3ccc(C#N)cc3)cc2)cc1	94.4% (inactive)	93.2%
O=C(c1cc(-c2ccc(Cl)cc2)on1)N1CCN(c2ccccc2)CC1	4.32% (inactive)	0.26%
Nc1c(N(CCO)C(=O)C2CCCCC2)c(=O)[nH]c(=O)n1Cc1ccccc1	1.76% (inactive)	-2.9%
Cc1ccc(N2CC(C(=O)Nc3cc(Cl)ccc3-n3cncn3)CC2=O)cc1 (stereo not given)	-7.41% (inactive)	3.62%
